Bioassay records from PubChem.
HT1080 IDH1KD tx: qHTS for induction of synthetic lethality in tumor cells producing 2HG: qHTS for the HT-1080-IDH1KD cell line. HT-1080 IDH1 knockdown viability, ATP luminescence, 48 h. Potency, µM (titrated, usually from 46.1 µM), for the others: at the top dose activity, negative = toxicity, hits mostly cytotoxic. actives 2% (n = 360,000);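 note: potency is the fitted concentration of half-maximal effect; 0% = DMSO wells and -100% = cell-free medium wells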
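Cytotoxicity counter-line: IDH1KD HT-1080, 48 h, CellTiter-Glo. Curves classed by r2, magnitude and activity.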
HT1080-NT tox: qHTS for induction of synthetic lethality in tumor cells producing 2HG: qHTS for the HT-1080-NT fibrosarcoma cell line | Potency, µM (highest dose often 46.1 µM), for inactives: top-dose activity, negative = less viability, actives largely listed as cytotoxic | HT-1080-NT fibrosarcoma viability, CellTiter-Glo ATP luminescence, 48 h | actives 1.6% (n = 360,000) | AID 686970, 2013;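 note: NT is the 2HG producing partner of a matched IDH1 knockdown line; potency is the fitted concentration of half-maximal effect; 0% = DMSO-treated cells and -100% = media-only wells without cells; nearly all actives have a fitted effect of over 55% in size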
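Compounds were tested in concentration-response format on HT-1080-NT cells for 48 hours at 37 degrees C. Cell viability came from CellTiter-Glo luminescence; curves were classified by r2, response magnitude and activity.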
TDP1 cell CPT: qHTS for Inhibitors of human tyrosyl-DNA phosphodiesterase 1 (TDP1): qHTS in cells in presence of CPT. chicken DT40 Tdp1-/-;hTDP1 cells + 20 nM CPT, ATP luminescence, 48 h. AID 686979, 2013. Potency, µM (doses to about 46.2 µM), without a hit: at the highest dose activity change, negative = growth inhibition, actives largely listed as inhibitors. actives 12% (n = 420,000); note: potency is the fitted concentration of half-maximal effect; nearly all actives have a fitted effect of over 55% in size
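Chicken DT40 Tdp1-/- cells stably complemented with human TDP1 were seeded at 400 cells/well in medium containing 20 nM camptothecin, exposed to pin-transferred compounds, and grown at 37 °C for at least 48 hr. Viability was read as ATP luminescence.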
IL-1B inflam inh: qHTS for Inhibitors of Inflammasome Signaling: IL-1-beta AlphaLISA Primary Screen | THP-1 LPS/ATP IL-1B secretion, AlphaLISA, 16 h; hits give low values | activity change, % at 57.5 µM | actives 4.7% (n = 360,000) | AID 743279, 2014; in the data active = activity change below about -50%; inconclusive = mostly about -30% to -49%
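THP-1 cells pretreated 1 hr with compounds (up to 57.5 uM final), then stimulated with LPS (250 ng/mL final) plus ATP (1.25 mM final); secreted IL-1B measured by AlphaLISA after 16 hr, decreased signal indicating inhibition.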
TDP1 cell noCPT: qHTS for Inhibitors of human tyrosyl-DNA phosphodiesterase 1 (TDP1): qHTS in cells in absence of CPT. AID 686978, 2013. DT40 Tdp1-/- hTDP1 cells, no CPT, ATP luminescence, 48 h. actives 15% (n = 420,000). Potency, µM (highest dose often 46.2 µM), for inactives: top-dose activity change, negative = growth inhibition, actives largely listed as inhibitors; note: potency is the fitted concentration of half-maximal effect; nearly all actives have a fitted effect of over 55% in size
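Readout: luminescence from CellTiter-Glo after 30 min in the dark at RT. Cells: DT40 Tdp1-/- with stable hTDP1, 400/well. Exposure: compounds alone, ≥48 hr, 37 °C.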
* = called active by the depositor; ? = inconclusive; . = no result shown; [ ] = another dose, or the depositor's remark. Shown are actives, neighbours in structure and some others; about 19% of the full set was active somewhere. Unless noted, calls come from the whole dose curve; as a rule, active = well fitted curve in the direction sought with a large enough effect; inconclusive = small, poorly fitted or top-dose-only effect, or another doubt; inactive = no such curve, though single readings can be large; an effect the other way counts as inactive or inconclusive. Unless noted, % is set by controls: 0 for no effect and ±100 for the full control effect.

SMILES	HT1080 IDH1KD tx	HT1080-NT tox	TDP1 cell CPT	IL-1B inflam inh	TDP1 cell noCPT
CCN(CC)C(=O)c1ccc2c(=O)n(Cc3cccc(Br)c3)c(=S)[nH]c2c1	-2%	-16%	23µM*	-4	15µM*
COc1ccc(OCC(O)Cn2c(=N)n(CCN3CCCCC3)c3ccccc32)cc1 (stereo not drawn)	?	18µM*	13µM*	-57*	18µM*
O=C(O)c1ccc(N/N=C/C=C/c2ccc([N+](=O)[O-])o2)cc1	-8%	-2%	8.2µM*	-15	23µM*
CCC(=O)N/C(N)=N/c1nc(C)c2cc(OC)ccc2n1	?	7%[9.24 µM]	13µM*	-66*	12µM*
N#CCCn1c(=O)cnc2cnc(Oc3cccc(Cl)c3)nc21	.	.	11%	.	-9%
COc1ccccc1OCCNC(=O)CNC(=O)c1ccc(C(C)(C)C)cc1	?	-7%	-11%	-28	-21%
O=C(NNc1nccc(C(F)(F)F)n1)Nc1cccc(Cl)c1	12%	0%	3%	-13	2%
CN(C)CCNC(=O)c1ccc2c(c1)N(Cc1c(F)cccc1Cl)C(=O)c1ccccc1S2	.	.	16µM*	.	23µM*
COCCNc1nc2c(c(=O)n(C)c(=O)n2C)n1Cc1cccc(C)c1	-19%	-9%	6.5µM*	22	7.3µM*
Cc1noc(C)c1S(=O)(=O)Nc1ccc(C(=O)Nc2ccc(C(C)C)cc2)cc1	.	.	12µM*	.	9.2µM*
O=C1Cc2ccccc2C(=O)N1Cc1ccccc1	18%	13%	?	-13	?
CCN(CC(=O)Nc1c(F)cccc1F)C(=O)CCN1C(=O)C2CC=CCC2C1=O (stereo not drawn)	5%	?	14%	4	8%
O=C(NCc1ccccn1)c1c(-c2ccccc2)sc2ccccc12	3%	0%	23µM*	81	?
COc1cc2ccnc(C=NO)c2cc1OC	?	-10%	21µM*	?	21µM*
CCSc1nnc(-c2ccc(C)cc2)c2ccccc12	-20%	-17%	?	-22	16µM*
Cc1[nH]nc2c1C(c1ccsc1C)C(C#N)=C(N)O2 (stereo not drawn)	?	4%	?	?	-24%
CCOc1ccc2oc(C(=O)N(C)CCc3ccc(OC)c(OC)c3)c(C)c2c1	3%	2%	21µM*	-12	?
C=C(C)C1CC=C(C)/C(=N/NC(=S)Nc2ccccc2)C1 (stereo not drawn)	9%	13%	12µM*	13	6.5µM*
Cc1ccc(C)c(NC(=O)Cn2c(=O)n(CCCS(=O)(=O)C3CCCCC3)c(=O)c3ccccc32)c1	.	.	-18%	.	?
CCCN(CC1CC1)C(=S)NC(=O)c1cc(Br)ccc1Cl	-20%	-9%	?	31	16µM*
Nc1nnnn1/N=C/c1cccc(Oc2ccccc2)c1	4%	2%	-4%	3	-4%
COc1ccc(C2CCCCCN2C(=O)C2CCN(S(=O)(=O)c3ccc(C)cc3)CC2)cc1 (stereo not drawn)	0%	9%	?	1	?
CCN(c1ccccc1)S(=O)(=O)c1c(-c2ccc(C)cc2)csc1C(=O)OC	.	.	18µM*	.	15µM*
Cn1nc(C(C)(C)C)cc1NC(=O)C1(C)CCN1C(=O)C1(c2ccccc2)CC1 (stereo not drawn)	-2%	4%	?	0	?
CC(C)(C)OC(=O)NC1CCN(S(=O)(=O)c2ccc3c(c2)OCCO3)CC1	4%	5%	?	24	?
SMILES	HT1080 IDH1KD tx	HT1080-NT tox	TDP1 cell CPT	IL-1B inflam inh	TDP1 cell noCPT
Cc1cc(N2C(=O)[C@@H]3[C@H](C2=O)[C@@H]2C[C@H]3C(Br)C2Br)no1 (stereo partly drawn)	10%	7%	2%	19	-9%
O=CNc1ccc2c(c1)Cc1cc([N+](=O)[O-])ccc1-2	5.2µM*	5.8µM*	?	-55*	13µM*
Cc1ccc(C(=O)CN2/C(=C(\O)c3ccccc3)C(=O)c3ccccc3S2(=O)=O)c(C)c1	?	?	12µM*	9	16µM*
CCOC(=O)c1c(C)[nH]c(C(=O)COC(=O)[C@H](C)N2C(=O)C3CCCCC3C2=O)c1C (stereo partly drawn)	-9%	-6%	?	3	26µM*
Cc1ccc2c(c1)COc1c3ccc(C(=O)NCC4CC4)cc3nn1-2	-8%	-15%	?	3	21µM*
Cc1ccccc1Cn1cc(S(=O)(=O)CC(=O)Nc2nccs2)c2ccccc21	-22%	?	?	-64*	?
COCCN(Cc1cc2ccc(C)cc2n2nnnc12)Cc1nnnn1C(C)(C)C	5%	8%	0%	-18	?
Cc1ccc(C(=O)Nc2nnc(COCCO)s2)cc1	14%	18%	-17%	22	13%
CCCOc1cccc(C(=O)Nc2cc(-c3nc4ccccc4[nH]3)ccc2C)c1	.	.	16µM*	.	16µM*
O=C(Oc1ccc(Cl)c2cccnc12)c1cccc([N+](=O)[O-])c1	-1%	-10%	1.3µM*	-18	0.92µM*
O=C(C[C@H]1C=C[C@@H](NS(=O)(=O)c2ccccc2)[C@@H](CO)O1)NCc1ccc(Cl)c(Cl)c1	-6%	-14%	?	-10	18µM*
COc1ccc(-n2ccnc(NCc3ccc(C)cc3)c2=O)cc1OC	.	.	-27%	.	?
Cc1cc(C(=O)COC(=O)/C=C/c2ccco2)c(C)n1C	5%	3%	10%	?	1%
O=C(CCSCCc1ccccn1)Nc1ccc(Br)cc1F	9%	11%	-15%	7	-14%
CN(Cc1ccccc1)C(CNS(=O)(=O)c1ccccc1)c1ccccc1 (stereo not drawn)	-18%	-9%	?	-4	?
COc1ccccc1/C=N/NC(=O)CCn1cnc2ccccc21	-2%	1%	?	0	19%
Cc1nc2cc(-c3cccc(F)c3)nn2c(C)c1CCC(=O)NC(C)CCc1ccco1 (stereo not drawn)	-23%	-7%	?	-14	?
COc1cc2cc(CN(Cc3nnnn3Cc3ccco3)C3CCCCC3)c(=O)[nH]c2cc1OC	-15%	-4%	-22%	17	-23%
CCNC(=O)C1(C)CCCN(C(=O)c2ccnc(Cl)c2)C1 (stereo not drawn)	?	17%	1%	9	4%
CC1CCC2(CC1)NC(=O)N(CC(=O)Nc1sc3c(c1C(N)=O)CCC3)C2=O (stereo not drawn)	0%	0%	?	10	-20%
CN(c1ccc(OCC(=O)OCC(=O)Nc2ccc([N+](=O)[O-])cc2)cc1)S(=O)(=O)c1cccs1	14%	9%	1%	-1	4%
CCCCc1ccc(C(=O)Nc2ccc3nc(N(CC)CC)cc(C)c3c2)cc1	.	.	?	.	18µM*
